From PubChem BioAssay (NCATS) come the findings set out here.

For experiment [1], the target named is Estrogen receptor (Homo sapiens) (UniProt P03372). Put plainly: qHTS assay for small molecule antagonists of estrogen receptor alpha signaling (AID 588513; active = well fitted curve in the direction sought with a large enough effect in the signal ratio, with a control signal flat, not every such curve was filed as active; the % refers to the signal ratio; note: % is set by controls: 0 for no effect and ±100 for the full control effect). The gist of the method:
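Fluorescence from CCF4 substrate after 2 h at room temperature gave reporter activity; cells had been exposed to compound and 0.5nM 17-beta-estradiol for 18 h at 37 C. Hill-equation fitting yielded IC50 and maximal response.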

Experiment [2] has the same target. Put plainly: qHTS assay for small molecule agonists of estrogen receptor alpha signaling (AID 588514; calls by dose curve; note: nearly all actives have a fitted effect of over 70% in size; note: potency is the fitted concentration of half-maximal effect;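 for activation: 0% = vehicle only and 100% = reference agonist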). The gist of the method:
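Read-out: CCF4 fluorescence from a beta-lactamase reporter in ER-alpha-UAS-bla HEK 293 cells after 18 hrs of compound exposure at 37 C. Normalized to 20 nM 17-beta-estradiol (100%) and DMSO (0%).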
In general terms: qHTS replaces the single test concentration by a dilution series.

The target in experiment [3] is Glucocorticoid receptor (Homo sapiens) (UniProt P04150). Put plainly: qHTS assay for small molecule agonists of glucocorticoid receptor signaling (AID 588532; active = well fitted curve in the direction sought with a large enough effect in the signal ratio, with a control signal flat; the % refers to the signal ratio;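 note: 100% = dexamethasone at 0.1 µM and 0% = DMSO only wells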). Conditions: HeLa MMTV-bla, beta-lactamase ratio, agonist, 18 h; stronger effect = higher value; percent of dexamethasone control, DMSO zero. The gist of the method: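 Agonist-mode qHTS: GRE-driven beta-lactamase in HeLa cells exposed 18 h to titrated compounds (up to 92 uM), then CCF4 ratio read after 2 h at RT; Hill-fitted EC50, efficacy relative to 0.1 uM dexamethasone.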
Glucocorticoid receptor (Homo sapiens), sequence (P04150 whole entry, looked up): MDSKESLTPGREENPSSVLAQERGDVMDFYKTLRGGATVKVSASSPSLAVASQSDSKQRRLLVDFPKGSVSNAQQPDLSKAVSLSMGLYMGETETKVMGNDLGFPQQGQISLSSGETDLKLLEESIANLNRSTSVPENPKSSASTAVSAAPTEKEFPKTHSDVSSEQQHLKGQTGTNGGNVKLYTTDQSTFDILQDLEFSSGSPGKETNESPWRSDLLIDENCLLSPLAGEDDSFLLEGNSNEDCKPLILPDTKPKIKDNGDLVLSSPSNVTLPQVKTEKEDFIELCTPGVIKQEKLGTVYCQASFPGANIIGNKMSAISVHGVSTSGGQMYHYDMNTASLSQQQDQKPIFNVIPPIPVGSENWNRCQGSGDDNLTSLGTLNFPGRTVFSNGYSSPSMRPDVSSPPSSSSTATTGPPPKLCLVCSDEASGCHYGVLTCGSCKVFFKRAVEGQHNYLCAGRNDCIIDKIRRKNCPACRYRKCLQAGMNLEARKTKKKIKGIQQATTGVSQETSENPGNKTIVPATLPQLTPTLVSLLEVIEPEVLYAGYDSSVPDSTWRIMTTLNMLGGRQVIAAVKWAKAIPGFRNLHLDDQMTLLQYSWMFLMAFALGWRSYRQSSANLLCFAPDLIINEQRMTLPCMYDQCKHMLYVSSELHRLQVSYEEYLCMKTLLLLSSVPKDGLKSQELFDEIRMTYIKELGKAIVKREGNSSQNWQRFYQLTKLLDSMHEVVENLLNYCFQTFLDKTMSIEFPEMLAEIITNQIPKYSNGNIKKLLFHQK

Experiment [4] can be described thus: qHTS assay for small molecule antagonists of peroxisome proliferator-activated receptor delta signaling (AID 588535; active = well fitted inhibition curve with a large enough effect in the signal ratio, with a control signal flat, not every such curve was filed as active; the % refers to the signal ratio;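 for max response: cells co-treated with a PPAR-delta agonist as stimulator during compound exposure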). Particulars: HEK293T PPARd-UAS-bla, beta-lactamase FRET ratio, 18 h; 460 nm channel. A digest of the protocol: (§1)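 Antagonist-mode qHTS using GeneBLAzer PPAR-delta-UAS-bla HEK293T cells; compound exposure 18 hrs at 37 C over a titration. Ratiometric CCF4 fluorescence at 460/530 nm; concentration-response points fitted to the Hill equation.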

For experiment [5], the target named is Peroxisome proliferator-activated receptor delta (Homo sapiens) (UniProt Q03181). The description is as above. A digest of the protocol:
as §1

The target in experiment [6] is Peroxisome proliferator-activated receptor gamma (Homo sapiens) (UniProt P37231). Put plainly: qHTS assay for small molecule agonists of peroxisome proliferator-activated receptor gamma signaling (AID 588536; active = well fitted curve in the direction sought with a large enough effect in the signal ratio, with a control signal flat, not every such curve was filed as active; the % refers to the signal ratio;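 note: 0% = DMSO basal wells and 100% = rosiglitazone at 2 µM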). The gist of the method: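 Beta-lactamase reporter read-out: CCF4 fluorescence (ex 405, em 460/530 nm) after 2 h at RT. HEK293 GeneBLAzer cells were treated for 16 h at 37 C. Hill fits gave EC50 and efficacy versus 2 uM rosiglitazone (100%) and DMSO (0%).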
Peroxisome proliferator-activated receptor gamma (Homo sapiens), sequence (P37231 whole entry, looked up): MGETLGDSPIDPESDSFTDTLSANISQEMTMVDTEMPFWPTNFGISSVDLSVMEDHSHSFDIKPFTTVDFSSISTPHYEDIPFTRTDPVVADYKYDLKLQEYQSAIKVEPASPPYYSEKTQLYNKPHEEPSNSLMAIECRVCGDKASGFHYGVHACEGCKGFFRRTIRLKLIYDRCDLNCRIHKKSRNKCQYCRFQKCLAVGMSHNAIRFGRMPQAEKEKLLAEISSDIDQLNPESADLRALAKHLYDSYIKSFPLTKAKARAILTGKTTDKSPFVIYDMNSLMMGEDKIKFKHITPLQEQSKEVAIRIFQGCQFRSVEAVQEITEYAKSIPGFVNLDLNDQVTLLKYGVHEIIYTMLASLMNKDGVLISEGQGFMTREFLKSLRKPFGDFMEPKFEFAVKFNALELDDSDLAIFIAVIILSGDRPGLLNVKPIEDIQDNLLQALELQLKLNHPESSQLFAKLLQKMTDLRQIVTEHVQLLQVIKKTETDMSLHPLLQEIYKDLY

The nature of experiment [7]: qHTS assay for small molecule agonists of retinoid X receptor alpha signaling (AID 588544). Particulars: HEK293T RXRa-UAS-bla, beta-lactamase reporter, 18 h; 530 nm emission.
Experiment [8] addresses Thyroid hormone receptor beta (Homo sapiens) (UniProt P10828). Put plainly: qHTS assay for small molecule agonists of thyroid hormone receptor beta signaling (AID 588545; calls by dose curve;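 note: 0% = DMSO only and 100% = 10 nM T3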). A digest of the protocol: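 Beta-lactamase reporter activity under TR response element control is measured in HEK 293 cells after 18 hrs compound exposure. Signal is ratiometric CCF4 fluorescence, 460/530 nm.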

Experiment [9] is described as follows: qHTS assay for small molecule antagonists of retinoid X receptor alpha signaling (AID 588546; active = well fitted inhibition curve with a large enough effect in the signal ratio, with a control signal flat, not every such curve was filed as active; the % refers to the signal ratio;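 note: cells stimulated with 9-cis-retinoic acid as agonist; % is set by controls: 0 for no effect and ±100 for the full control effect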). Particulars: HEK293T RXRa-UAS-bla, beta-lactamase ratio, antagonist mode; measured here: W530 green channel, cytotoxicity proxy. A digest of the protocol:
(§2)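 Beta-lactamase reporter inhibition, read as CCF4 fluorescence ratio (ex 405, em 460/530 nm) after 2 h at RT. HEK293T UAS-bla cells, 2500/well, were stimulated with 9-cis-RA at 500 or 100 nM final alongside test compound for 18 h at 37 C.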

Experiment [10] addresses Retinoic acid receptor RXR-alpha (Homo sapiens) (UniProt P19793). The description is as above. Conditions: HEK293T RXRa-UAS-bla, beta-lactamase ratio, antagonist mode. A digest of the protocol: as §2
Experiment [11] in a line: qHTS assay for environmental chemicals that activate the Aryl hydrocarbon Receptor (AhR) signaling pathway (AID 651777). Note: % of control where 0% means no effect; nearly all actives have a fitted effect of over 15% in size. Conditions: 1A2-DRE human hepatoma cells, luciferase, 24 h; activation: stronger effect = higher value. The gist of the method:
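1A2-DRE human hepatoma reporter line; 1,200 cells/well; cmpd or DMSO 24 h, 37 C/5% CO2; One-Glo 30 min RT; luciferase lum.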

For experiment [12], the target named is Peroxisome proliferator-activated receptor alpha (Homo sapiens) (UniProt Q07869). Put plainly: qHTS assay for small molecule agonists of the peroxisome proliferator-activated receptor alpha (PPARalpha) signaling pathway (AID 651778). Note: % of control where 0% means no effect. Particulars: PathHunter PPARalpha complementation, chemiluminescence, 6 h; max response: stronger effect = higher value. The gist of the method: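 Chemiluminescence from complemented enzyme reported PPARalpha activation in cells after 6 hr of compound treatment at 37 C. The detection reagent was incubated for 60 min at room temperature, and compounds were scored as agonists.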
Peroxisome proliferator-activated receptor alpha (Homo sapiens), sequence (Q07869 whole entry, looked up): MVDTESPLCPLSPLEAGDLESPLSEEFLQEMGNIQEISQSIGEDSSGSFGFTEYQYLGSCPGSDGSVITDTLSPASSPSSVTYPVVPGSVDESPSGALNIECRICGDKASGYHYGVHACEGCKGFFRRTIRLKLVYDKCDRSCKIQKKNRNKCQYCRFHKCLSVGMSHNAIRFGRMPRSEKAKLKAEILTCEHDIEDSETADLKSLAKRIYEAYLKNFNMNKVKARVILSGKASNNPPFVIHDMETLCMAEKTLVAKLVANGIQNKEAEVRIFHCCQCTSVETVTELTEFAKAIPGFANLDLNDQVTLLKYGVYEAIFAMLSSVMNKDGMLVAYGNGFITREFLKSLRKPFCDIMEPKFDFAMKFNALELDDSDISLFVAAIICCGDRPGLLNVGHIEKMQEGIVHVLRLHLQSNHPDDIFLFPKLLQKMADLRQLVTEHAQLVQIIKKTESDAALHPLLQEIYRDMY

Experiment [13] can be described thus: qHTS assay for small molecule agonists of the antioxidant response element (ARE) signaling pathway measured by Nrf2-dependant transcriptional activity (AID 720636; active = well fitted curve in the direction sought with a large enough effect in the repeat runs; an effect the other way counts as inactive or inconclusive;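 note: HepG2 cells with an ARE-driven luciferase reporter; % of control where 0% means no effect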). A digest of the protocol: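 Cells: ARE-luc HepG2 with Nrf2-responsive luciferase. Medium contained 1% dialyzed FBS. Compound exposure lasted 16 hr at 37 C and 5% CO2, followed by ONE-Glo luciferase detection.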

Experiment [14] is described as follows: qHTS assay for small molecule agonists of the antioxidant response element (ARE) signaling pathway measured by Nrf2-dependant transcriptional activity - cell viability counter screen (AID 720653; active = well fitted curve in the direction sought with a large enough effect in the repeat runs; an effect the other way counts as inactive or inconclusive; note: % is set by controls: 0 for no effect and ±100 for the full control effect). Particulars: ARE-bla HepG2 viability, CellTiter-Glo ATP luminescence, 16 h; max response: stronger effect = lower value. A digest of the protocol: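 Cytotoxicity counter screen: intracellular ATP quantified by CellTiter-Glo luminescence in the same ARE-bla HepG2 plates, after 16 h compound exposure and a 2 h beta-lactamase substrate step.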

A short description of experiment [15]: qHTS assay for cell viability of HEK293 cells (AID 743288). Note: % is set by controls: 0 for no effect and ±100 for the full control effect; nearly all actives have a fitted effect of over 50% in size. Conditions: ATP luminescence (CellTiter-Glo), 18 h; max response: stronger effect = lower value. A digest of the protocol:
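Viable-cell counts were inferred from luciferase-based ATP content in HEK293 cells seeded at 2,000/well, pre-incubated ≥5 h, then dosed with DMSO-solubilised compounds for 18 h at 37 C.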

Experiment [16] in a line: qHTS assay for cell viability of the p53RE-bla HCT-116 cell line (AID 743292). Note: % is set by controls: 0 for no effect and ±100 for the full control effect; nearly all actives have a fitted effect of over 55% in size. A digest of the protocol: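 HCT-116 p53RE-bla cells seeded 4,000/well; 5 h at 37 C; compound (DMSO) added; 16 h at 37 C; CellTiter-Glo added, 30 min RT; luminescence read.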
The target in experiment [17] is Nuclear receptor subfamily 1 group I member 2 (Rattus norvegicus) (UniProt Q9R1A7). Put plainly: qHTS assay for small molecule activators of the rat pregnane X receptor (rPXR) signaling pathway (AID 651751; call rule not given here; note: 0% is about no effect). Particulars: rPXR reporter cells, luciferase (One-Glo), 24 h.
Nuclear receptor subfamily 1 group I member 2 (Rattus norvegicus), sequence (Q9R1A7 whole entry, looked up): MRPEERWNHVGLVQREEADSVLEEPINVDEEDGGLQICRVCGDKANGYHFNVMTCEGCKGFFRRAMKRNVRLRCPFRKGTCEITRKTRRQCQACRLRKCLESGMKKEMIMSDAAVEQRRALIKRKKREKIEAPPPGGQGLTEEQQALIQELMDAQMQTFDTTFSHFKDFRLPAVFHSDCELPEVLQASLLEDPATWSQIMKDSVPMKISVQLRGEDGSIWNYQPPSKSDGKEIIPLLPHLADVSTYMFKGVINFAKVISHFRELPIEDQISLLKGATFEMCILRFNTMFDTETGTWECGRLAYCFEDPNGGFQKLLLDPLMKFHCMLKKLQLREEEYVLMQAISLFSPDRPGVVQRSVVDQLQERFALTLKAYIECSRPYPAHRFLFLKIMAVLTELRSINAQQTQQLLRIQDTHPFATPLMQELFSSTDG
The nature of experiment [18]: qHTS assay for small molecule activators of the human pregnane X receptor (PXR) signaling pathway (AID 720659; call rule not given here; note: 0% is about no effect).
Experiment [19] addresses Thyroid hormone receptor beta (Homo sapiens) (UniProt P10828). Put plainly: qHTS assay for small molecule antagonists of thyroid hormone receptor beta signaling (AID 588547; active = well fitted inhibition curve with a large enough effect in the signal ratio, with a control signal flat, not every such curve was filed as active; the % refers to the signal ratio;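 note: cells stimulated with 0.4 nM T3 agonist during compound exposure; series mostly up to about 77 µM; % is set by controls: 0 for no effect and ±100 for the full control effect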). Conditions: TR-UAS-bla HEK293, beta-lactamase ratio, antagonist mode, 18 h. The gist of the method: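 Inhibition of T3-driven (0.4nM final) beta-lactamase reporter activity was measured over 0.59 nM to 92 uM compound after 18 h at 37 C. The cells were GripTite HEK293 TR-UAS-bla in charcoal/dextran-stripped serum, with CCF4 ratio read-out and IC50 from Hill fits.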

A short description of experiment [20]: qHTS assay for small molecule activators of the p53 signaling pathway (AID 651743; active = well fitted activation curve with a large enough effect in the signal ratio, not every such curve was filed as active; the % refers to the signal ratio; note: series mostly up to about 92 µM; % of control where 0% means no effect). Conditions: HCT-116 p53RE-bla, beta-lactamase FRET ratio, 16 h; activation: stronger effect = higher value. A digest of the protocol:
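A beta-lactamase reporter under p53 response element control, stably carried by HCT-116 cells, reported pathway activation. Test compounds were applied for 16 hours at 37 C, and fluorescence was measured 2 hours after adding the B/G FRET substrate.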

Inconclusive results are not listed. Activity calls are given as the source filed them. Unless noted, calls come from the whole dose curve; as a rule, active = well fitted curve in the direction sought with a large enough effect; inconclusive = small, poorly fitted or top-dose-only effect, or another doubt; inactive = no such curve, though single readings can be large; an effect the other way counts as inactive or inconclusive.

Retinoic acid receptor RXR-alpha (Homo sapiens), sequence (P19793 whole entry, looked up): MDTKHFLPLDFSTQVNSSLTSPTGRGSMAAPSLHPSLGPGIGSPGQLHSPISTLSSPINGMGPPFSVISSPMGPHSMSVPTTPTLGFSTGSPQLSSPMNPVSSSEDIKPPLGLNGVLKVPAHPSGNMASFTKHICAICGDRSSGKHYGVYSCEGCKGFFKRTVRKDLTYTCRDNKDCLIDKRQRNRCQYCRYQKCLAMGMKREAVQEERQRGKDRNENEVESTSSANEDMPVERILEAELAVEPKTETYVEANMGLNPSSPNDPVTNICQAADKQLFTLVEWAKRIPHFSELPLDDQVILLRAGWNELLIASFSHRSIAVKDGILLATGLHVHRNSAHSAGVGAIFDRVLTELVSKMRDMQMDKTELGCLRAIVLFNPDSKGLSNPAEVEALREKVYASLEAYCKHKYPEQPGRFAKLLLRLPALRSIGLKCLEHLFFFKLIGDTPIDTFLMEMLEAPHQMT
Thyroid hormone receptor beta (Homo sapiens), sequence (P10828 whole entry, looked up): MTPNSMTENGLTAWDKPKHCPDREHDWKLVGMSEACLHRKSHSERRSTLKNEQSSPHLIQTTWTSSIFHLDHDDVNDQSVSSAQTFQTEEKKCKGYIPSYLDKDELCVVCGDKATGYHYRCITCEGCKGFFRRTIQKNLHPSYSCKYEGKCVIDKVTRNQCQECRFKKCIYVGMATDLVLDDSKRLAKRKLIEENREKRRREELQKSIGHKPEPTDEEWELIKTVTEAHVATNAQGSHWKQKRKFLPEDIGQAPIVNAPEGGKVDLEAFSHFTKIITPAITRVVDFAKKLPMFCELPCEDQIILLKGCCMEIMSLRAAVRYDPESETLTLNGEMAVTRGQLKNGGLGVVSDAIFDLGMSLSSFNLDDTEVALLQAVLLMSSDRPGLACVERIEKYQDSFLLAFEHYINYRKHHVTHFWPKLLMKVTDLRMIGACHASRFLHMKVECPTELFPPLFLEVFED
Peroxisome proliferator-activated receptor delta (Homo sapiens), sequence (Q03181 whole entry, looked up): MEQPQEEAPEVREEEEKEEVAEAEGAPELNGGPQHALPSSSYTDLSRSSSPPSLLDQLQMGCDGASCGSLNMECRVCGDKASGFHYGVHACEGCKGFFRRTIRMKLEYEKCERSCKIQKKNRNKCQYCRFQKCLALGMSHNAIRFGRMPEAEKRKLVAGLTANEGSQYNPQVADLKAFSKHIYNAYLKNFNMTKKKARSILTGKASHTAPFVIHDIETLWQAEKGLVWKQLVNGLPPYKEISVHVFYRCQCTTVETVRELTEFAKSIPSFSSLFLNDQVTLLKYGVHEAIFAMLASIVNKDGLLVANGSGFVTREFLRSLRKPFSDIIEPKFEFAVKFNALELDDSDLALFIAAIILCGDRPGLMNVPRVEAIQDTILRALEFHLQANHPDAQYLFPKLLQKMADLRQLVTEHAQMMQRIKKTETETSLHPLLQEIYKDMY
Estrogen receptor (Homo sapiens), sequence (P03372 whole entry, looked up): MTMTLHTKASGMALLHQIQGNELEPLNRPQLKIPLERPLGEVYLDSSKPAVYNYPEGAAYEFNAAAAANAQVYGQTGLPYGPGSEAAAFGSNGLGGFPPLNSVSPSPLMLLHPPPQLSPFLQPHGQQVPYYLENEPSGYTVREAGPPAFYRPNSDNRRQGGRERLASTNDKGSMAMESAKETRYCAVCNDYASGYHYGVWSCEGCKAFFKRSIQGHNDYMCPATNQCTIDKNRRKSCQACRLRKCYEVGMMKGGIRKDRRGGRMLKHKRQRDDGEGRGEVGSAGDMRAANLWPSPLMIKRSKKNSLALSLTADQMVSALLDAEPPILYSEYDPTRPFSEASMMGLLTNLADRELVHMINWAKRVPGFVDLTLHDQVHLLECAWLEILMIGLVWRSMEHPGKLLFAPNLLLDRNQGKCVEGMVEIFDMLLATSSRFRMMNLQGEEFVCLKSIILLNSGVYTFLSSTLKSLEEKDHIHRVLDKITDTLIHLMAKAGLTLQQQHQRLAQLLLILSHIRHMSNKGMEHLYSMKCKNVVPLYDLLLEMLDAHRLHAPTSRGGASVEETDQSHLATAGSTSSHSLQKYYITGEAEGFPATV

With `CC1=CC2C3CC(C=C3C)C2C1` (stereo not given), the Potency entry in [1], in [2], in experiment [5], in experiment [8], in [13] and in [16] was “inactive” in each case. Further, the figures for the activation in experiment [3] and in [11] were 1.22% (inactive) and -1.81% (inactive), respectively. Besides, the max response in experiment [4] is 7.89%; in experiment [7], -8.84%; in experiment [9], -10.9%; in experiment [10], 3.65% (inactive); in [12] it was -1.19% (inactive); in experiment [14], 1.82% (inactive). For the same compound, the max response in [15] was -3.16% (inactive); in experiment [17], -0.63% (inactive). For the same compound, the compound was called inactive in experiment [6] and in experiment [18].
`CNc1nc(=O)n(C2CCC(O)CC2)c(=O)n1C` (stereo not given): the Potency result in experiment [1], in experiment [2], in [5], in [8], in experiment [13] and in experiment [16] was “inactive” each time. The activation is 2.82% (inactive) in experiment [3], 1.92% (inactive) in experiment [20] and -1.26% (inactive) in experiment [11]. The max response is 29.9% in [4]; -9.94% in experiment [7]; -9.65% in experiment [9]; 4.66% (inactive) in experiment [10]; -6.82% (inactive) in [14]; -1.62% (inactive) in [15]. The max response in experiment [17] was -0.414% (inactive). Moreover, the call in experiment [6] and in [18] was inactive. Also, the activity change % (negative = inhibition) in experiment [19] is -13.9% (inactive).
For `OC1CCC(C2CCCCC2)CC1` (stereo not given), the Potency result in experiment [1], in experiment [2], in [5], in [8], in experiment [13] and in experiment [16] was “inactive” throughout. For the same compound, the max response is -39.9% in experiment [4]; -2.23% in experiment [7]; -5.21% in [9]; 6.85% (inactive) in experiment [10]; -0.35% (inactive) in experiment [12]; -10.1% (inactive) in [14]. Also, the figures for the max response in experiment [15] and in experiment [17] were -12.9% (inactive) and -2.53% (inactive), respectively. Moreover, the compound was called inactive in experiment [6] and in experiment [18]. For the same compound, the activity change % (negative = inhibition) in experiment [19] was 4.98% (inactive). Moreover, the values for the activation in experiment [20] and in experiment [11] were 3.92% (inactive) and -1.51% (inactive), respectively.
`CC/C=C\CCOC(=O)c1ccccc1O`: the Potency entry in experiment [1], in experiment [5], in experiment [8], in experiment [13] and in [16] was “inactive” throughout. The Potency in [2] is 25.1 µM (active). Also, the activation in experiment [3] was -3.47% (inactive); in experiment [20] it was -5.63% (inactive); in [11], 1.45% (inactive). Besides, the max response was -19.1% in experiment [4]; -9.64% in [7]; -7.38% in [9]; 0.792% (inactive) in [10]; 0.589% (inactive) in experiment [12]; 6.72% (inactive) in [14]. For the same compound, the max response in experiment [15] is 0.746% (inactive); in experiment [17], 5.21% (inactive). Moreover, the call in experiment [6] and in experiment [18] was inactive. The activity change % (negative = inhibition) in experiment [19] is 0.0454% (inactive).
On to `C[N+](C)(C)CC(O)CCl` (stereo not given), for which the Potency entry in experiment [1], in [2], in experiment [5], in experiment [8], in experiment [13] and in [16] was “inactive” each time. For the same compound, the activation in experiment [3] is -7.46% (inactive); in experiment [20], 0.454% (inactive); in experiment [11], 0.882% (inactive). The max response in experiment [4] was 1.91%; in experiment [7], -3.49%; in [9], -3.33%; in experiment [12], -0.685% (inactive); in experiment [14], 0.797% (inactive); in experiment [15] it was -11.6% (inactive). The max response in [17] was 0.555% (inactive). For the same compound, the result in [6] and in experiment [18] was inactive. In addition, the activity change % (negative = inhibition) in experiment [19] was -6.17% (inactive).
`c1ccc2c(c1)Cc1ccccc1-2`: the Potency entry in experiment [1], in experiment [2], in experiment [13] and in experiment [16] was “inactive” in each case. Moreover, the compound was called inactive in experiment [6] and in experiment [18]. The max response in experiment [7] is -12.1%; in experiment [9], -16.6%; in [12], -0.262% (inactive); in experiment [14], -7.29% (inactive); in experiment [15] it was -4.41% (inactive); in [17], -3.34% (inactive). Besides, the activity change % (negative = inhibition) in experiment [19] was -15.6% (inactive). The figures for the activation in experiment [20] and in experiment [11] were 2.83% (inactive) and 1.34% (inactive), respectively.
